Measured values published in PubChem BioAssay (NCI).
Compounds without any hit were thinned out: in the full panel of roughly 83,000, 20% have a hit.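 Growth was measured after 48 h exposure to one concentration of compound in 96-well plates. Values under 10 count as active.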 Unmarked numbers belong to inactive results. The source made the active and inactive calls.

Test system: HCC-2998 colon
Assay: NCI-60 one-dose screen, 48 h (100 = growth as untreated, 0 = no growth, -100 = all killed)
Conditions: 10 µM

Row | SMILES | growth
1 | CCCCCC(C)(CC(=O)O)CC(=O)O | 113%
2 | COc1cccc(/C=N/NC(=S)NC2CC3CCC2C3)c1O (stereo not given) | 96.3%
3 | COc1cc([C@@H]2c3cc4c(cc3[C@H](O)[C@H]3COC(=O)[C@H]23)OCO4)cc(OC)c1OC | -4.87% (active)
4 | CCCC(C)OCC(=O)O (stereo not given) | 106%
5 | C=CC[N+](C)(C)C | 103%
6 | COc1ccc(C2(O)CCCCC2)cc1 | 104%
7 | S=C1CCCCCN1 | 112%
8 | Cc1ccc(Cl)cc1N1C(=O)CC(Sc2ccccc2N)C1=O (stereo not given) | 101%
9 | CC1(C)/C(=C\CO)C2CCC1C2 (stereo not given) | 104%
10 | O=[N+]([O-])c1cccc(C(F)(F)F)c1 | 103%
11 | CC(C)CCCC(=O)O | 103%
12 | NC(CSC(c1ccccc1)(c1ccccc1)c1ccccc1)C(=O)O (stereo not given) | 15.9%
13 | c1ccc2c(N3CCCCC3)ncnc2c1 | 81.1%
14 | CCCCCCCO | 107%
15 | CC(C(=O)O)(C1CCCCC1)C1(O)CCCCC1 (stereo not given) | 96.3%
16 | CC1(C(=O)O)NC(C(=O)O)Cc2c1[nH]c1ccccc21 (stereo not given) | 104%
17 | O=C(/C(=N/O)c1ccccc1)c1ccccc1 | 107%

Test system: KM12 colon
Assay: as above
Conditions: 10 µM

Row | SMILES | growth
18 | CC1(C)OC(=O)C(c2ccsc2)C(=O)O1 | 102%
19 | C#Cc1cccc(NC(=O)c2ccc(Cl)cc2Cl)c1 | 115%
20 | C=CCCCCCCCCCOC(C)=O | 103%
21 | CCN(CC)CCCC(C)Nc1ccnc(/C=C/c2ccc(Cl)cc2)c1 (stereo not given) | 25.3%
22 | CCOC(=O)C1OC1c1ccccc1 (stereo not given) | 100%
23 | Oc1ccc(N=Nc2ccc(Br)cc2)c(O)c1 | 8.35% (active)
24 | Cc1cc(C(C)(C)C)cc(C)c1Br | 105%
25 | O=C(CC(=O)c1ccccc1O)c1ccccc1 | 92.8%
26 | CC(C)OC(=O)c1cc(NC(=S)OC(C)C)ccc1Cl | 59.5%
27 | O=[N+]([O-])c1ccc(CO)cc1 | 105%
28 | Sc1ccc(Nc2c3ccccc3nc3ccccc23)cc1 | 65.5%
29 | C#C[C@H]1CCCCCC1O (stereo not given in full) | 107%
30 | CCOC(=O)CCCS(C)(=O)=O | 108%
31 | O=C(O)COCC(=O)O | 96.4%
32 | [O-][N+](=Nc1cccc(Cl)c1)c1cccc(Cl)c1 | 91.9%
33 | OCC(O)C(O)C(O)C(O)/C=N/O (stereo not given) | 101%
34 | CC(=O)c1ccc(C(C)(C)C)cc1 | 102%
35 | CCN(CC)C(=O)/C=C(/C)c1ccccc1 | 111%
36 | CCCCC1C(=O)N(c2ccccc2)N(c2ccccc2)C1=O | 109%

Row | SMILES | growth
37 | O=C1C=C(Nc2ccc([N+](=O)[O-])cc2)c2ccccc2C1=O | 32.4%
38 | CCCCC(O)c1ccccc1 (stereo not given) | 106%
39 | CCCCCC(C)(CC(=O)O)CC(=O)O | 115%
40 | COc1cccc(/C=N/NC(=S)NC2CC3CCC2C3)c1O (stereo not given) | 69.1%
41 | COc1cc([C@@H]2c3cc4c(cc3[C@H](O)[C@H]3COC(=O)[C@H]23)OCO4)cc(OC)c1OC | -4.78% (active)
42 | CCCC(C)OCC(=O)O (stereo not given) | 101%
43 | C=CC[N+](C)(C)C | 114%
44 | COc1ccc(C2(O)CCCCC2)cc1 | 107%
45 | S=C1CCCCCN1 | 105%
46 | Cc1ccc(Cl)cc1N1C(=O)CC(Sc2ccccc2N)C1=O (stereo not given) | 112%
47 | CC1(C)/C(=C\CO)C2CCC1C2 (stereo not given) | 114%
48 | O=[N+]([O-])c1cccc(C(F)(F)F)c1 | 119%
49 | CC(C)CCCC(=O)O | 102%
50 | NC(CSC(c1ccccc1)(c1ccccc1)c1ccccc1)C(=O)O (stereo not given) | 22.5%
51 | c1ccc2c(N3CCCCC3)ncnc2c1 | 103%
52 | CCCCCCCO | 112%
53 | CC(C(=O)O)(C1CCCCC1)C1(O)CCCCC1 (stereo not given) | 98.4%
54 | CC1(C(=O)O)NC(C(=O)O)Cc2c1[nH]c1ccccc21 (stereo not given) | 103%
55 | O=C(/C(=N/O)c1ccccc1)c1ccccc1 | 107%
